The results in this text go back to PubChem BioAssay (EPA / NIEHS).

Inconclusive results are not listed. Active and inactive are the calls of the source. Rule for the calls: active = hit-call score of the fitted dose curve at least 0.9, where 1 is the maximum; inconclusive = response in the unintended direction; inactive = score below 0.9.

Read-out in this assay: HMG-CoA synthase (HMGCS2), HMGCS2 (gene 3158)
Kind of assay: CLD_HMGCS2_24hr: CellzDirect (CLD) Gene Expression Assay for HMG-CoA synthase (HMGCS2) at 24 hours (AID 2283691). The method, then:
CLD_24hr is a cell-based, multiplexed-readout assay that uses hepatocyte, a human liver primary cell, with measurements taken at 24 hours after chemical dosing in a 96-well plate.CLD_HMGCS2_24hr is one of 16 assay component(s) measured or calculated from the CLD_24hr assay. It is designed to make measurements of mRNA induction, a form of inducible reporter, as detected with chemiluminescence signals by Quantitative Nuclease Protection Assay (qNPA) technology.Data from the assay component CLD_HMGCS2_24hr was analyzed at the endpoint, CLD_HMGCS2_24hr, in the positive analysis fitting direction relative to DMSO as the negative control and baseline of activity. Using a type of inducible reporter, gain-of-signal activity can be used to understand changes in the reporter gene as they relate to the gene HMGCS2. Furthermore, this assay endpoint can be referred to as a primary readout. To generalize the intended target to other relatable targets, this assay endpoint is annotated to the lyase intended target family, where subfamily is HMG-CoA synthase.
Human hepatocyte cultures were treated daily for two consecutive days with fresh dosing solutions containing appropriate concentrations of the 320 ToxCast chemicals (chemical identities were blinded to CellzDirect and other ToxCast collaborators), vehicle control (0.2% DMSO), and positive control inducers as summarized in Table 1. Due to the large number of treatment groups and chemicals examined, the ToxCast chemicals were divided into two groups (spanning two independent cultures of hepatocytes from separate donor preparations (Hu778: ToxCast plates 1 and 2; Hu776: ToxCast plates 3 and 4). Each preparation of human hepatocyte cultures was treated with respective vehicle control, medium only control, set of six positive controls/reference chemicals for the five hepatic receptor pathways, and a subset of eight of the ToxCast chemicals (indoxacarb, pyrithiobac-sodium, norflurazon, cyhalofop-butyl, methomyl, thiram, acetochlor, and propiconazole). These replicate data, coupled with internal replicates designed within the blinded ToxCast chemical library, provided additional data to evaluate interindividual differences between hepatocyte preparations and their potential impact on chemical profiles.Cell morphology and integrity were evaluated using phase-contrast microscopy as an indicator of hepatocyte cell health (Tyson & Green, 1987). Cultures for each treatment group (i.e., media, vehicle [0.2% DMSO], positive control inducers [multiple concentrations], and the ToxCast chemicals [multiple concentrations]) were observed and cell morphology was assessed relative to vehicle control cultures at each harvest time point (0, 6, 24, or 48 h). […] Images were evaluated at the conclusion of the study to assess changes in cell integrity and account for the effects of chemical exposure on uncharacteristic changes in concentration-dependent gene expression profiles. The results from these determinations of apparent cytotoxicity were annotated (yes/no) alongside the corresponding qNPA data for reference.At the conclusion of each treatment period, hepatocyte cultures (96-well) were washed with 1 volume of HBSS, lysed by addition of 25 ul ArrayPlate lysis buffer (HTG, Tucson, AZ), and 70 ul/well of Denaturation Oil, denatured by incubation at 95C for 10 min, and frozen at approximately -70C until analysis by nuclease protection assay (qNPA) (Roberts et al., 2007). For qNPA analysis, cell lysates were thawed at 50C for approximately 30 min, qNPA probes were added, and samples were incubated at 95C for 10 min to begin the detection process by denaturing the target RNA, dissociating the duplexes and secondary structure hybridization. At the conclusion of the hybridization period, S1 nuclease reagent was added to each sample to digest all nonprotected nucleotides at 50C for 60-90 min. […]
Turning to `CSC1=N[C@@](C)(c2ccccc2)C(=O)N1Nc1ccccc1`, the molecule was classed as inactive. Take `CCCCOC(=O)[C@@H](C)Oc1ccc(Oc2ccc(C#N)cc2F)cc1`: the call was inactive. The same measure for `CC(Oc1cccc(Cl)c1)C(=O)O` (stereo not given): “inactive”; for `CCOP(=S)(OCC)SCCSCC`: “inactive”. In the case of `CNC(=O)ON=C(SC)C(=O)N(C)C` it was “inactive”; in that of `COc1cc(OC)nc(Sc2cccc(Cl)c2C(=O)O)n1`, “inactive”. Turning to `COP(=O)(OC)C(O)C(Cl)(Cl)Cl` (stereo not given), the molecule was called inactive. The same measure for `CC(COc1ccc(Oc2ccccc2)cc1)Oc1ccccn1` (stereo not given): “inactive”. Take `O=C(O)c1cc(Oc2ccc(C(F)(F)F)cc2Cl)ccc1[N+](=O)[O-]`: the result was inactive.

As to `CCCSP(=O)(OCC)SCCC`, the molecule was called inactive. In the case of `CN(C)[C@@H]1C(=O)C(C(N)=O)=C(O)[C@@]2(O)C(=O)C3=C(O)c4c(O)cccc4[C@@](C)(O)[C@H]3[C@H](O)[C@@H]12` it was “inactive”; in that of `CC1=NNC(=O)N(/N=C/c2cccnc2)C1`, “inactive”. In the case of `C[N+]1(C)CCCCC1` it was “inactive”; in that of `CC[C@H](C)[C@H]1O[C@]2(C=C[C@@H]1C)C[C@@H]1C[C@@H](C/C=C(\C)[C@@H](O[C@H]3C[C@H](OC)[C@@H](O[C@H]4C[C@H](OC)[C@@H](NC)[C@H](C)O4)[C@H](C)O3)[C@@H](C)/C=C/C=C3\CO[C@@H]4[C@H](O)C(C)=C[C@@H](C(=O)O1)[C@]34O)O2`, “inactive”; in that of `O=c1ccc(=O)[nH][nH]1`, “inactive”. In the case of `CCc1cnc(C2=NC(C)(C(C)C)C(=O)N2)c(C(=O)O)c1` (stereo not given) it was “inactive”; in that of `CCCCOC(=O)c1ccccc1C(=O)O`, “inactive”.

In the case of `CCOP(=S)(OCC)OC(Cl)C(Cl)(Cl)Cl` (stereo not given), the call was inactive. With `CC(=NC#N)N(C)Cc1ccc(Cl)nc1`, the molecule was classed as inactive.

Turning to `CCOP(=O)(OCC)Oc1cc(C)nc(C(C)C)n1`, the result was inactive.
